From PubChem BioAssay (NCI)
This is part of a sample that, as a whole, favours compounds with a hit. Of some 83,000 tested, about 20% had one in any assay.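 Compound tested at a single concentration for 48 hours in 96-well plates; a percent growth value below 10 was scored as active.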 Active and inactive are the calls of the source.

test system: MDA-MB-468 breast; assay: NCI-60 one-dose screen, 48 h (100 = growth as untreated, 0 = no growth, -100 = all killed); conditions: 10 µM unless noted

| Structure (SMILES) | growth |
| --- | --- |
| CC1CN(c2oc(-c3ccccc3)nc2C#N)CC(C)O1 (stereo not given) | 109% (inactive) |
| COc1ccc(-c2nc(NN)c3c(C)nn(-c4ccc(F)cc4)c3n2)cc1 | 25.8% (inactive) |
| CCCCCCCCN(CCCCCCCC)C(=O)CCl | 79.9% (inactive) |
| N=C(N)c1ccc(-c2ccc(-c3ccc(F)cc3)o2)o1 | 5.37% (active) |
| Cc1cc2nc3c4cc(Cl)ccc4n(CC(=S)NCCN(C)C)c3nc2cc1C | -89.3% (active) |
| C1=CC(c2nn3c(-c4ccccc4)nnc3s2)=Cc2ccccc2O1 | 44.9% (inactive) |
| COc1ccc(C2=NN(C(C)=O)C(c3cn(Cc4ccc(Cl)cc4)c4ccccc34)C2)cc1 (stereo not given) | 69.2% (inactive) |
| COc1ccc(C2=Nn3c(nnc3-c3ccc(Cl)cc3N)SC2)cc1 | 100% (inactive) |
| CC1Cc2ccccc2N1NC(=O)c1ccc(Cl)c(S(N)(=O)=O)c1 (stereo not given) | 94.8% (inactive) |
| Cc1ccc(NC(=O)Nc2nc3ccc([N+](=O)[O-])cc3s2)cc1 | -15.6% (active) |
| O=C(Nc1ccc(I)cc1F)c1cc(I)ccc1O | -13.2% (active) |
| C=CCO[C@H]1CO[C@H]2[C@@H]1OC[C@@H]2Oc1ccc(Nc2ccnc(Nc3ccc(O[C@H]4CO[C@H]5[C@@H]4OC[C@@H]5OCC=C)c(Cl)c3)n2)cc1Cl | -84.5% (active) |
| COc1ccc(OC)c(NC(=O)c2sc3nc4c(cc3c2N)C(=O)CCC4)c1 | 37.5% (inactive) |
| CCNC(=O)Nc1nc2ccc(Oc3ccnc(C(=O)NC)c3)cc2s1 | 50.8% (inactive) |
| CN(C)CCOC(=O)C(C)(C)C | 98.9% (inactive) |
| COc1ccc(C2CC(=O)Nc3c2c(C)nn3-c2nc3ccccc3[nH]2)cc1 (stereo not given) | 101% (inactive) |
| Brc1ccc2c(c1)-c1ccccc1C1=NCCN12 | -45% (active) |
| O=C(CCCOc1ccc(Br)cc1)Nc1ncc(Cc2ccc(F)cc2)s1 | 57% (inactive) |
| CC[C@@]1(OC(=O)CN(C)C)C(=O)OCc2c1cc1n(c2=O)Cc2cc3c(N)cccc3nc2-1 | -66.4% (active) |
| CC(=O)Oc1csc(N(C(C)=O)c2cc(C(=O)O)cc(C(=O)O)c2)n1 | 95.2% (inactive) |

| Structure (SMILES) | growth |
| --- | --- |
| NNc1ccccc1C(=O)O | 102% (inactive) |
| O=C(Nc1cccc(Cl)c1)c1cc([N+](=O)[O-])ccc1O | 31.3% (inactive) |
| N#Cc1ccc(-c2ccc3c(c2)NC(=O)/C3=C\c2ccc[nH]2)cc1 | -18.2% (active) |
| Nc1nc(N)c2c(n1)NC(c1ccc(Cl)cc1)CC(c1ccc(Nc3nc(NCCO)nc(Nc4ccc(Cl)cc4)n3)cc1)=N2 (stereo not given) | -29% (active) |
| COc1c(Cl)c2c(c(OC)c1OC)-c1ccc(SC)c(=O)cc1[C@@H](NC(=O)OCC(F)(F)F)CC2 | -15.5% (active) |
| Nc1ncn([C@@H]2O[C@H](CO)[C@@H](O)[C@H]2O)c(=O)n1 | 33.2% (inactive) |
| Cc1ccc(-c2nc3c(c(-c4ccccc4)nn3-c3ccccc3)c(-c3ccc(O)cc3)c2C#N)cc1 | 52.7% (inactive) |
| COc1ccc(C(=O)c2cc(OC)c(OC)c(OC)c2OC)cc1O | 29.7% (inactive) |
| Cc1sc2ncn(CC(=O)Nc3ccc(S(N)(=O)=O)cc3)c(=O)c2c1C | 104% (inactive) |
| O=C(O)c1ccc(-c2nn(-c3ccc(C(F)(F)F)cc3)cc2CNc2ccc(Oc3ccccc3)cc2)cc1 | 117% (inactive) |
| NC(=O)c1cc(Cl)ccc1NC(=O)c1ccccc1-c1ccccc1 | 25.4% (inactive) |
| COC(=O)c1ccc2c(c1)n(Cc1ccc3ccccc3c1)c[n+]2Cc1ccc2ccccc2c1 | -19% (active) |
| COc1ccc(C(=O)/C=C/c2ccc(N3CCCCC3)cc2)cc1OC | 61.8% (inactive) |
| CCCCN1CCN(c2ccc3nc(-c4ccc5nc(-c6cc(OC)c(OC)c(OC)c6)[nH]c5c4)[nH]c3c2)CC1 | 45.7% (inactive) |
| CC(=O)/C(=C/c1ccccc1)C(=O)CC(C)C | 93.7% (inactive) |
| Clc1ccc(N/N=c2/oc3ccccc3cc2-c2cc3ccccc3[nH]2)cc1 | 59.8% (inactive) |
| NCCNc1nc2ccc(F)cc2c2c(=O)c3cc(F)ccc3sc12 | 45.3% (inactive) |
| CC[N+](C)(CC)CCO | 91.8% (inactive) |
| COc1ccc(-c2nc3sc(-c4ccccc4)c(-c4ccccc4)n3c2/C=C/C(=O)c2ccccn2)cc1 | 60% (inactive) |
| COc1ccccc1NC(=O)OCC12COCN1COC2 | 101% (inactive) |
